FadD28 binding = blocks FadD28 binding to the bisubstrate probe; fluorescence polarization; inhibition, % at 12.5 µM; actives 0.22% (n = 360,000); in the data active = inhibition above about 8.5%, passing the limit was not always enough; inconclusive = no clear call, values can overlap the other calls
FBA Mtb inh = inhibits M. tuberculosis FBA enzyme | AID 588726 | purified M. tuberculosis FBA, fluorescence read-out | actives 2.3% (n = 360,000) | P9WQA3 | inhibition, % at 1 µM; in the data active = inhibition above about 27%;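 also: 0% = vehicle and 100% = reference inhibitor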
Target sequence (P9WQA3 whole entry, looked up): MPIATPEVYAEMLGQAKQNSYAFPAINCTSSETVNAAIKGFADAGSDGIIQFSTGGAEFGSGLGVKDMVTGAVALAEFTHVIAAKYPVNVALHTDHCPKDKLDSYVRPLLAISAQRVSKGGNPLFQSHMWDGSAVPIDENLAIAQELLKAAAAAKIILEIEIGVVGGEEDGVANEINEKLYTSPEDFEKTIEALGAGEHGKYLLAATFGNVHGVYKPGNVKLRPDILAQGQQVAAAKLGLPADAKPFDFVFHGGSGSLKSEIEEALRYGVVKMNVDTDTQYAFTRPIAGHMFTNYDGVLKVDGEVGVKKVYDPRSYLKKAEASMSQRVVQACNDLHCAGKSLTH
GDH-TPI counter = GDH-TPI coupled enzyme inhibition counter-screen; actives 1.2% (n = 360,000); GDH-TPI coupled enzyme counterscreen, NADH absorbance; inhibition, % at 4.8 µM; in the data active = inhibition above about 30%;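 also: 0% = DMSO wells and 100% = wells lacking the enzyme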
BioA inh-1 = inhibitors of Mycobacterium tuberculosis BioA enzyme | actives 0.096% (n = 360,000) | AID 602481 | inhibition, % at 9.99 µM | purified M. tuberculosis BioA enzyme, plate reader; in the data active = inhibition above about 40%; inconclusive = no clear call, values can overlap the other calls
Mtb hypoxia rep = reduces hypoxia-regulated biosensor signal in M. tuberculosis | actives 0.1% (n = 300,000) | M. tuberculosis hypoxia-regulated fluorescent reporter, fluorescence | AID 1159583 | fluorescence inhibition, % (no concentration beside the values); in the data active = fluorescence inhibition mostly above about 23%, no sharp cut-off; inactive = mostly below about 17%
BioA inh-2 = inhibitors of Mycobacterium tuberculosis BioA enzyme | shares compounds with BioA inh-1 | purified BioA enzyme, plate reader, dose response | max activity, % | 310 tested, under 10 active | AID 651679;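 also: top concentration of the dilution series was 10 µM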
HepG2 cytotox = HepG2 viability loss. 310 tested, under 10 active. shares compounds with BioA inh-1. max activity, %. HepG2 cytotoxicity, plate reader. AID 651898
3T3 cytotox 5 = cytotoxicity in NIH3T3 cells | shares compounds with BioA inh-1 | plate reader | activity change, negative = cytotoxicity, % at 26 µM | 310 tested, under 10 active | AID 651900
The depositor's hits bear a star; i = inactive; u = inconclusive; x = no result given; [ ] = another dose, or the depositor's remark. The list is not random: actives were taken first. Their share in the collection is about 2.9%. Unless noted, no rule for the calls is given here.

SMILES	FadD28 binding	FBA Mtb inh	GDH-TPI counter	BioA inh-1	Mtb hypoxia rep	BioA inh-2	HepG2 cytotox	3T3 cytotox 5
CCOC(=O)c1c(N)sc(C(N)=O)c1C	-1	-1	16	58*	6	-8	-9	0
CCC(=O)N1[C@@H]2Cn3c(ccc(C4=CCCC4)c3=O)[C@H]1[C@@H](C(=O)NCC1CCCCC1)[C@@H]2CO	x	x	x	-1	x	x	x	x
COc1cc(/C=C/C(=O)Nc2cccnc2)cc(OC)c1OC	-5	10	24	50*	1	-4	-7	-3
Cc1ccc(N(CC(=O)NN=Cc2cccs2)S(C)(=O)=O)cc1	x	x	x	x	10	x	x	x
CC(=O)c1ccc(C(=O)N2CCCC(CO)(Cc3ccccc3C)C2)s1 (stereo not given)	-2	-1	4	54*	-4	-7	-7	-4
O=C(O)c1ccc(C=NNc2ncc(C(F)(F)F)cc2Cl)cc1	x	x	x	x	0	x	x	x
COCCNC(=O)/C(C#N)=C\c1ccc(CNC(=O)C(=O)Nc2ccc(C)c(C)c2)o1	-3	-1	22	x	x	x	x	x
COc1ccc(COc2ccc3ccc(=O)oc3c2)cc1	x	6	11	-1	5	x	x	x
Cc1nc2nc(SCC(=O)N3CCOCC3)nn2c(C)c1Cc1c(F)cccc1Cl	-1	11	9	94*	10	-9	-7	-13
Cc1c(C(N)=O)sc(N)c1C(=O)OC(C)C	-4	1	-3	92*	10	-5	-5	-14
CN1/C(=C\C(=O)COC(=O)CNC(=O)c2ccc3ccccc3c2)C(C)(C)c2ccccc21	-1	5	10	-2	3	x	x	x
CO[C@@H]1CN(C)C(=O)c2cc(NC(=O)C3CC3)ccc2OC[C@H](C)N(CCc2ccccc2)C[C@H]1C	x	x	x	2	x	x	x	x
Cc1cccc(-c2nnc(SCC#N)n2-c2ccccc2)c1	-1	-2	-3	44*	4	-6	-6	-5
C[C@@H]1CCCCO[C@@H](CN(C)Cc2ccncc2)[C@H](C)CN([C@H](C)CO)C(=O)c2cc(NS(=O)(=O)c3cn(C)cn3)ccc2O1	x	x	x	-2	x	x	x	x
COc1ccc(C=NNc2cc(C)nc(-n3nc(C)cc3C)n2)c(OC)c1	x	x	x	x	-9	x	x	x
COCCCNC(=O)[C@]1(Cc2ccccc2N=[N+]=[N-])N=C(c2ccc(OCCCO)cc2)O[C@@H]1c1ccccc1N=[N+]=[N-]	x	x	x	0	x	x	x	x
C=CCn1c(COc2ccccc2F)nnc1SCCN1C(=O)c2ccccc2C1=O	-5	-2	-9	44*	3	-7	12	0
O=c1c(-c2cnn(-c3ccccc3)c2)coc2cc(O)ccc12	-3	7	5	1	2	x	x	x
COc1ccc(C2=CC(c3ccc(C)cc3)n3nnnc3N2)cc1 (stereo not given)	-1	21	25	-12	-28	x	x	x
O=C(CSc1nc2ccccc2c(=O)n1-c1ccccc1)N1CCN(CCO)CC1	-3	2	8	50*	8	-5	u	0
O=C(Nc1ncc2c(n1)CC(c1cccc(Cl)c1)CC2=O)c1ccco1 (stereo not given)	-4	1	3	61*	-2	-5	16	0
CCN(C[C@H]1N[C@H](CO)[C@H]1c1ccc(-c2cccc(C#N)c2)cc1)C(=O)COC	x	x	x	-2	x	x	x	x
CCC=CC(=O)N1CC2(CC(c3cccc(NC(=O)CCCCC)c3)=NO2)CC1C(N)=O (stereo not given)	x	x	x	x	-1	x	x	x
Cc1cc(/C=C(/C#N)C(=O)Nc2ccccc2)c(C)n1-c1cccnc1	-5	0	29	55*	8	-7	6	-1
CCC(=O)N1N=C(c2ccc(NS(=O)(=O)c3ccc(C)cc3)cc2)CC1c1ccco1 (stereo not given)	-3	2	2	-1	8	x	x	x
SMILES	FadD28 binding	FBA Mtb inh	GDH-TPI counter	BioA inh-1	Mtb hypoxia rep	BioA inh-2	HepG2 cytotox	3T3 cytotox 5
COC(=O)[C@@H]1[C@@H](CO)[C@@H]2Cn3c(ccc(-c4ccccc4)c3=O)[C@@H]2N1Cc1cccc(F)c1	x	x	x	42*	x	5	i	-7
Cc1ccccc1NC(=O)c1cc(-c2ccco2)nc2ccccc12	-3	5	12	-1	x	x	x	x
COc1cc(C(=O)Nc2cccnc2)cc(OC)c1OC	1	2	16	80*	9	-9	-14	-10
CCC(=O)N(C)C[C@H]1Oc2ncc(C#Cc3ccccc3OC)cc2C(=O)N([C@H](C)CO)C[C@H]1C	x	x	x	-6	x	x	x	x
Cc1ccc(Cc2c(C)nc3nc(SCC(=O)NCCCN4CCCCC4)nn3c2C)cc1	1	2	-7	54*	1	-2	-12	10
CN(Cc1ccccc1)C(=O)CCS(=O)(=O)c1ccc2c(c1)NC(=O)CS2	0	1	0	41*	-7	8	18	8
COc1ccc(CCNC(=O)c2cnc3n(c2=O)CCS3)cc1OC	-1	0	4	48*	7	-3	16	3
CCOC(=O)COc1nc(-c2ccc(Cl)cc2)cc(-c2ccco2)c1C#N	-4	-1	-2	-1	x	x	x	x
CCc1cc2c(=O)c(-c3nc4ccccc4n3C)c(C)oc2c(CN(CC)CC)c1O	3	14	16	2	x	x	x	x
COc1ccc(NC(=O)c2cnc(C)cn2)cc1-n1cnnn1	-4	4	9	51*	15	-7	32	8
CCN1[C@H](C(=O)NCc2ccccc2)[C@@H](CO)[C@@H]2Cn3c(ccc(-c4cccnc4)c3=O)[C@@H]21	x	x	x	41*	x	32	i	6
O=C(Nc1ncc2c(n1)CC(c1ccccc1)CC2=O)c1ccco1 (stereo not given)	-2	2	0	98*	6	6	17	3
Cc1ccccc1S(=O)(=O)NCC[C@H]1CC[C@@H](NC(=O)Nc2cccc(F)c2)[C@H](CO)O1	x	x	x	46*	x	-5	i	0
COc1cccc(NC(=O)N2C[C@H](O)COC[C@@H]3O[C@@H](CC(=O)N(C)C)CC[C@H]32)c1	x	x	x	99*	x	17	i	4
O=C(O)CN1C(=O)/C(=C\c2cc(Br)ccc2OCc2ccc([N+](=O)[O-])cc2)SC1=S	2	2	12	62*	-4	5	u	u
COc1ccc(NC(=O)N(C)C[C@H]2Oc3c(NC(=O)Nc4ccccc4)cccc3C(=O)N([C@@H](C)CO)C[C@H]2C)cc1	x	x	x	1	x	x	x	x
CNC(=O)C[C@H]1CC[C@@H]2[C@H](COC[C@@H](O)CN2C(=O)Nc2ccc(Cl)c(Cl)c2)O1	x	x	x	83*	x	-6	i	-7
CCn1c(=O)c(=O)n(CC)c2cc(S(=O)(=O)Nc3cc(C)ccc3C)ccc21	-1	0	7	42*	-10	-11	-15	-16
Cc1cc(NC(=O)CN(C)S(=O)(=O)c2cnc[nH]2)ccc1Br	-1	-4	-1	42*	12	3	5	-4

Bioassay records: PubChem BioAssay, several laboratories
